Bioassay records from PubChem.
Pf growth 48h = Primary qHTS for delayed death inhibitors of the malarial parasite plastid, 48 hour incubation. Potency, µM (series often up to 28.7 µM), inactives show top-dose activity change, negative = inhibition, actives largely listed as inhibitors. P. falciparum luciferase growth in erythrocytes, 48 h. actives 5.9% (n = 310,000); further: potency means the concentration at half of the fitted maximal effect; on the % scale 0 is the no-effect control and ±100 the full control effect
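Growth was read as firefly luciferase luminescence after a 48 h, 37 C, 5% CO2 exposure of compounds to reporter-bearing P. falciparum cultures (0.1% parasitemia, 2% hematocrit final) in Albumax-supplemented RPMI 1640.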
HCMV antiviral = qHTS Assay for inhibitors of the human cytomegalovirus (HCMV) | HFF cells, HCMV-luciferase reporter, 72 h; active compounds read low | activity change, negative = inhibition, % at 57.5 µM | actives 4.5% (n = 410,000) | AID 1259415, 2018; in the data active means activity change below about -60%; inconclusive means no clear call, values can overlap the other calls; inactive means above about -39%; further: on the % scale 0 is the no-effect control and ±100 the full control effect
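Compounds were evaluated in HFFs infected with an HCMV luciferase reporter virus (MOI 1 PFU/cell). Luciferase in lysates collected 72 h post infection served as the replication measure.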
CHX counter = Cycloheximide Counterscreen for Small Molecule Inhibitors of Shiga Toxin; actives 12% (n = 300,000); max response, %; cell reporter, cycloheximide protein synthesis inhibition counterscreen; AID 2314, 2010; in the data active means max response mostly above about 13%, no sharp cut-off; inactive means mostly below about 14%; further: read at 38.3 µM for the half of the compounds with a filed dose; 0% is about no effect
Shiga inhibitor = A qHTS for Small Molecule Inhibitors of Shiga Toxin. actives 9.2% (n = 290,000). Vero cells, Shiga toxin protein synthesis inhibition reporter. inhibition, % at 38.7 µM; in the data active means inhibition mostly above about 28%, no sharp cut-off; inactive means mostly below about 43%; further: 0% is about no effect
Pf growth 96h = Primary qHTS for delayed death inhibitors of the malarial parasite plastid, 96 hour incubation | Potency, µM (top dose mostly 28.7 µM), for inactives: top-dose activity change, negative = inhibition, actives largely listed as inhibitors | actives 6.9% (n = 320,000) | P. falciparum luciferase reporter growth, 96 h; further: potency means the concentration at half of the fitted maximal effect; on the % scale 0 is the no-effect control and ±100 the full control effect
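Delayed-death screen, second-generation endpoint: infected erythrocytes, 2% hematocrit, 0.05% parasitemia final; 96 hours at 37 C, 5% CO2; luciferase detection reagent; luminescence decrease equals reduced growth.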
* hit, by the source's call; ? = inconclusive; nt = no result given; ! = not active in a repeat. Hits are enriched below; roughly 20% of the tested compounds scored in any of these assays. Unless noted, the call rests on the fitted dose curve; in most records, active means well fitted inhibition curve with a large enough effect; inconclusive means small, poorly fitted or top-dose-only effect, or another doubt; inactive means no such curve, though single readings can be large or run the other way.

SMILES	Pf growth 48h	HCMV antiviral	CHX counter	Shiga inhibitor	Pf growth 96h
CC1CCCN(C(=O)c2cc3ccc4cccnc4c3[nH]2)C1 (centres undefined)	nt	-81*	nt	nt	nt
Cc1ccc(CN2C(=O)CSC2c2ccc(F)cc2)cc1 (centres undefined)	-6%	-27	-1	-7	43%
Cc1ccc(C)c(N(Cc2cc3ccc(C)cc3[nH]c2=O)C(=O)c2ccco2)c1	?	0	-2	-2	7.4µM*
CC1CCCCC1NC(=O)NC(=O)COC(=O)c1nccnc1N (centres undefined)	nt	-6	nt	nt	nt
CCn1cc2nc(SCc3cccc(OC)c3)n(Cc3ccc(Cl)cc3)c(=O)c2n1	nt	-24	nt	nt	nt
CSCCC(NS(=O)(=O)c1ccc2c(c1)OCCO2)C(=O)N(C)Cc1ccccc1F (centres undefined)	12µM*	-23	nt	nt	?
Cc1ccc(Sc2nc(C)c([N+](=O)[O-])c(C)c2C#N)cc1	?	-70*	-2	-15	?
COc1ccc(OC)c(NC(=O)C(=O)NCc2ccncc2)c1	29%	-26	0	-7	19%
COc1cccc(C(=O)Nc2ccc(-c3nc4ccccc4o3)c(O)c2)c1	?	-11	14	53*	17%
O=C1c2ccccc2-c2nnc(-c3ccccc3)cc21	2.6µM*	12	19*	72*	?
CCCC(=O)N1CCN(c2nc3ccc(CC)cc3s2)CC1	?	-11	36*	134*	?
CC(=O)Nc1ccc(S(=O)(=O)N2CCN(S(=O)(=O)c3ccc(NC(C)=O)cc3)CC2)cc1	5%	nt	-3	-4	61%
O=C(CN(Cc1ccc(F)cc1)C(=O)c1csnn1)NC1CCCC1	-2%	-32	-3	-3	2%
C[C@H]1CN(c2ccc(Br)cc2)C(=O)[C@@H]1CC(=O)Nc1ccccc1	nt	-3	nt	nt	nt
CC1CCCCC1NC1=NCCCS1 (centres undefined)	?	nt	-4	18	-8%
COc1ccc2[nH]cc(CCn3ccc(=O)c(C)c3C)c2c1	?	-38	-3	-3	?
COc1ccc(C2CC(=O)c3cnc(NC(=O)c4ccccc4OC)nc3C2)c(OC)c1 (centres undefined)	?	0	-1	6	9.3µM*
O=C1C2=C(Nc3ccccc3SC2c2ccco2)c2ccccc21 (centres undefined)	0.33µM*	29	33*	78*	6%
COc1ccc(C(C[N+](=O)[O-])c2c(C)[nH]c3ccccc23)cc1OC (centres undefined)	2.1µM*	79	-7	-5	?
CC(C)N(Cc1nccn1C)C(=O)CC1C(=O)NCCN1Cc1ccc(F)c(F)c1 (centres undefined)	-3%	-1	0	10	-1%
CCOC(=O)c1ccc(NC(=O)C(Cc2ccccc2)NS(=O)(=O)c2ccc(Br)s2)cc1 (centres undefined)	nt	1	nt	nt	nt
COC(=O)c1ccc(-n2c(C)cc(/C=N/Nc3nc(C)cc(=O)[nH]3)c2C)cc1	8.3µM*	0	6	22	13µM*
COc1ccc(NC(=O)COc2ccc(C)cc2)c([N+](=O)[O-])c1	454%	?	44*	86*	-3%
CCCOc1ccc(N2C(=O)CC(N(Cc3ccc(OC)cc3)C(=S)Nc3ccccc3)C2=O)cc1 (centres undefined)	?	-28	25*	30	?
O=C(Nc1cccc2ccccc12)OC[C@@H]1CSCCS(=O)(=O)N1	nt	2	nt	nt	nt
SMILES	Pf growth 48h	HCMV antiviral	CHX counter	Shiga inhibitor	Pf growth 96h
O=C(NCCc1ccccc1)c1noc2c1CCc1ccccc1-2	25%	3	19*	39*	-1%
C=C(C)COc1ccc2c(C)c(CCC(=O)NC3CC3)c(=O)oc2c1	10µM*	?	22*	19	10µM*
COc1ccccc1N(C)S(=O)(=O)c1ccc(C(=O)NNC(=O)c2ccccc2O)cc1	?	-37	nt	nt	?
NC(=NCCCCCCN=C(N)/N=C(\N)Nc1ccc(Cl)cc1)/N=C(\N)Nc1ccc(Cl)cc1	0.33µM*	-95*!	-13	-20	?
Cc1ccc(C(C)NC(=S)NC2CCCCC2)c(C)c1 (centres undefined)	10µM*	-78*	-3	-8	5.2µM*
CCC(C)(C)c1ccc(OCCCC[n+]2cccc(C)c2)c(C(C)(C)CC)c1	2.3µM*	-101*	-6	12	?
COC(=O)Cc1[nH]nc2c1C1(C(=O)N(Cc3ccccc3)c3ccccc31)C(C#N)=C(N)O2 (centres undefined)	-8%	33	-4	14	47%
CCCCCCCNC1=CC(=O)CC(c2ccccc2)C1 (centres undefined)	9.3µM*	-88*	12	9	?
CC(C)c1ccc(NC(=O)c2ccc(NC(=O)CCS(=O)(=O)c3cccs3)cc2)cc1	nt	6	nt	nt	nt
Cc1ccc(/C=C(\NC(=O)c2ccccc2)C(=O)NCCc2ccccn2)o1	-3%	25	11*	24	-3%
COc1ccc(CNc2nc(-c3cccnc3)nn2C(=O)c2cccs2)cc1	18%	-23	29*	13	?
N=c1c(C(=O)NCC2CCCO2)cc2c(=O)n3ccccc3nc2n1Cc1ccco1 (centres undefined)	2%	-6	-4	-3	2%
CCC1CN(C(=O)N2CCC(C(=O)NCc3cccs3)CC2)c2ccccc2O1 (centres undefined)	nt	-2	nt	nt	nt
COC/C=C/c1cc(F)c(S(=O)(=O)N2CCN(S(=O)(=O)c3ccc4c(c3)OCCO4)CC2)cc1F	nt	nt	-5	-10	nt
COc1ccc(-c2cc(C(=O)N3CCOCC3)c3ccccc3n2)cc1OC	?	6	nt	nt	20%
Cc1c(NC(=O)Cc2noc3ccccc23)cccc1[N+](=O)[O-]	-8%	-22	9	15	-5%
O=C(Nc1ccccc1N1CCOCC1)c1ccc(F)c(S(=O)(=O)N2CCOCC2)c1	?	-11	nt	nt	2.1µM*
Cc1cc(C)c(N2CCN(S(=O)(=O)N3CCCCCC3)CC2)c(C)c1	10µM*	-29	-2	-5	nt
COc1ccc(CCn2c(C)cc(C(=O)CSc3nnnn3-c3ccccc3)c2C)cc1	nt	-70*	-2	-3	19%
CCCCn1c(CNC(=O)c2cccs2)nc2ccccc21	5.2µM*	-21	0	-4	2.1µM*
O=C(Nc1ccc(Cl)cc1)C1CCCCN1S(=O)(=O)c1ccccc1 (centres undefined)	nt	-101*	nt	nt	nt
O=C(Nc1ccccc1N1CCCC1)c1ccc(Cl)cc1Cl	0%	-17	-2	28	-2%
COc1cc(/C=C(\C#N)c2nc3ccccc3[nH]2)ccc1OCc1ccc(F)cc1	nt	-78*	nt	nt	nt
CC1CCCCC12NC(=O)N(CC(=O)Nc1ccccc1F)C2=O (centres undefined)	-1%	-22	nt	nt	56%
Cc1nn(CC(N)=O)c(=O)c2ccccc12	?	-33	-2	-14	2.1µM*
Cn1c(O)c(C=NC2CC3CCC2(C)C3(C)C)c(=O)[nH]c1=O (centres undefined)	?	26	-2	-11	?
